Reference: PubChem BioAssay (EPA / NIEHS)
Activity calls are given as the source filed them. The calls were made as follows: active = hit-call score of the fitted dose curve at least 0.9, where 1 is the maximum; inactive = score below 0.9.

Test: APR_HepG2_MitoticArrest_72hr: Apredica 72-hour HepG2 Assay for Mitotic Arrest (AID 2282918)
Settings: high-content imaging, actives raise or lower the signal
Description: APR_HepG2_72hr is a cell-based, multiplexed-readout assay that uses HepG2, a human liver cell line, with measurements taken at 72 hours after chemical dosing in a 384-well plate.APR_HepG2_MitoticArrest_72hr is one of 10 assay component(s) measured or calculated from the APR_HepG2_72hr assay. It is designed to make measurements of cell phenotype, a form of morphology reporter, as detected with fluorescence intensity signals by HCS Fluorescent Imaging technology.Data from the assay component APR_HepG2_MitoticArrest_72hr was analyzed into 1 assay endpoint. This assay endpoint, APR_HepG2_MitoticArrest_72hr, was analyzed with bidirectional fitting relative to DMSO as the negative control and baseline of activity. Using a type of morphology reporter, measures of protein for gain or loss-of-signal activity can be used to understand the signaling at the pathway-level as they relate to the gene . Furthermore, this assay endpoint can be referred to as a primary readout, because this assay has produced multiple assay endpoints where this one serves a signaling function. To generalize the intended target to other relatable targets, this assay endpoint is annotated to the cell cycle intended target family, where the subfamily is arrest.
Cells were treated with dimethyl sulfoxide (DMSO) as a solvent control at a final concentration of 0.5% v/v or with compounds in DMSO with a resulting final DMSO concentration of 0.5% v/v. Compound treatment was done at concentrations of 0.39, 0.78, 1.56, 3.12, 6.24, 12.5, 25, 50, 100, and 200 uM in duplicate on each plate. Cells were treated with compounds for 1, 24, or 72 hr. Carbonyl […] m-chloro-phenylhydrazone (CCCP) and taxol were used as positive controls for mitochondrial function and cytoskeletal stability, respectively; DMSO served as the negative control for this experiment. Cells were fixed by the direct addition of 50 uL formaldehyde in Hank's Balanced Salt Solution (HBSS) to a final concentration of 3.7%. After incubation in the fixation medium for 30 min at room temperature (293-298 K), cells were rinsed twice with HBSS and treated with cell permeabilization buffer (16 uL of 0.5% Triton X-100) for 10 min at room temperature (293-298 K) before labeling. For mitochondrial membrane potential and mitochondrial measurements, pre-fixed cells were incubated with 50 uL of MitoTracker Red CMXRos (Invitrogen) at a concentration of 250 nM for 30 min before fixation. In the remaining cases, post-fixed cells were labeled by incubation with a multiplexed mixture of primary antibodies in HBSS for 60 min at room temperature (293-298 K) to detect immunoreactivity of c-Jun (1:500), phospho-histone H3 (1:100), phospho-histone H2A.x (1:200), p53 (1:400), alpha-tubulin (1:200) and Hoechst 33342 (2 ug/mL). Cells were labeled for multiplexed imaging on two separate plates: a) Hoechst 33342, MitoTracker Red, phospho-histone H3, and alpha-tubulin, and b) Hoechst 33342, phospho-histone H2A.x, and c-Jun. A final rinse with HBSS (50 uL) was performed before analysis. The primary and secondary antibodies for the proteins were phospho-histone H3 (rabbit anti-phospho-histone H3 and FITC-donkey anti-rabbit IgG), phospho-histone H2A.x (mouse anti-phospho-histone H2A.x and FITC-donkey anti-mouse IgG), c-Jun (rabbit anti-phospho-c-Jun and Cy3-donkey anti-rabbit IgG), p53 (sheep anti-p53 and Cy5-donkey anti-sheep IgG), alpha-tubulin (mouse anti-alpha-tubulin and Cy5-donkey anti-mouse IgG). These antibodies are available as the CellCiphr HepG2 assay kit (Millipore).Digital images of each well were captured using a Cellomics ArrayScan VTI (Thermo Scientific Cellomics) (0.8 NA objective, 0.63x optical coupler, and XF-93 filter set) at 20x magnification. The images were acquired using the autofocus feature of the ArrayScan instrument, which entails the following steps. First, the camera focuses on channel 1 (Hoechst 33342), where nuclei are identified. Second, a Z offset of 1 um is used for capturing mitochondria (MitoTracker Red). […]

| SMILES | outcome | AC50 |
| --- | --- | --- |
| CC(C)O.CC(C)O.OCCN(CCO)CCO.OCCN(CCO)CCO.[Ti] | inactive |  |
| Oc1cc(Cl)c(Cl)cc1Cl |  | 29.5 µM (active) |
| Clc1cccc(Cl)c1Cl | inactive |  |
| OCCN(CCO)CCO | inactive |  |
| CCCCCCCCCCCCc1cccc(S(=O)(=O)O)c1 | inactive |  |
| Cc1cc(C)cc(C)c1 | inactive |  |
| CC(C)(C)c1ccccc1O | inactive |  |
| Clc1cccc(Cl)c1 | inactive |  |
| N#Cc1cccnc1 | inactive |  |
| O=C(N[C@H]1CN2CCC1CC2)c1ccc2c(c1)OCCO2 | inactive |  |
| O=C(O)C1(c2ccc3c(c2)OC[C@H](Cc2ccc(-c4ccccc4)cc2)[C@H]3O)CCCC1 |  | 105 µM (active) |
| Oc1c(Cl)cc(Cl)cc1Cl |  | 50 µM (active) |
| CN(C)C(=S)S |  | 0.125 µM (active) |
